{"source": "PubChem BioAssay AID504832", "about": "(National Center for Advancing Translational Sciences (NCATS), 2011)", "note": "Screen size: about 310,000 compounds; about 18,000 (5.8%) were called active. Not shown: some 22% with an inconclusive outcome. Shown is part of a subset that was picked to be rich in actives. Where a call stands in place of a potency, no number is given. Values without a mark were called inactive. The call rests on the fitted dose curve; in most records, active means well fitted inhibition curve with a large enough effect; inconclusive means small, poorly fitted or top-dose-only effect, or another doubt; inactive means no such curve, though single readings can be large or run the other way."}
{"assay": "Primary qHTS for delayed death inhibitors of the malarial parasite plastid, 48 hour incubation; further: potency means the concentration at half of the fitted maximal effect", "conditions": "P. falciparum luciferase growth in erythrocytes; series mostly up to 28.7 µM", "outline": "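Luciferase-expressing parasites in RBCs, 2% Hct / 0.1% parasitemia final; RPMI 1640 + 0.5% Albumax; 37 C, 5% CO2, one generation; luminescence read-out, lower signal = inhibition.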"}
{"compound": "CCc1nnc(NS(=O)(=O)c2ccc(N=Cc3c(C)[nH]n(-c4ccc(C)cc4)c3=O)cc2)s1", "Potency": "inactive"}
{"compound": "O=C(CSc1nnnn1-c1ccc(O)cc1)N1N=C(c2ccc3ccccc3c2)CC1c1ccccc1", "note": "(centres undefined)", "Potency": "2.33 µM (active)"}
{"compound": "O=C(COC(=O)c1cnccn1)Nc1ccc(Cl)cc1C(F)(F)F", "Potency": "inactive"}
{"compound": "CC(=O)c1ccc(NC(=O)CCNS(=O)(=O)c2cc(Br)cnc2N)cc1", "Potency": "inactive"}
{"compound": "CC(=O)Nc1ccc(N2C(=O)CC(Sc3nccc(C)n3)C2=O)cc1", "note": "(centres undefined)", "Potency": "inactive"}
{"compound": "CCCS(=O)(=O)N1CCCC(C(=O)N2CCN(c3ccccc3)CC2)C1", "note": "(centres undefined)", "Potency": "inactive"}
{"compound": "CCN1C(=O)/C(=c2\\s/c(=C3\\Sc4ccccc4N3C)c(=O)n2C)N(C)C1=S", "Potency": "inactive"}
{"compound": "COc1ccccc1OCC(=O)Nc1c2c(nn1-c1ccc(F)cc1)CS(=O)(=O)C2", "Potency": "10.4 µM (active)"}
{"compound": "CCN1CCN(CCNC(=O)c2ccc3c(c2)NC(=O)/C(=C\\c2ccc(OC)c(OC)c2)S3)CC1", "Potency": "9.28 µM (active)"}
{"compound": "CC1CCc2sc(C(=O)NCC(c3ccco3)N3CCCCC3)cc2C1", "note": "(centres undefined)", "Potency": "7.38 µM (active)"}
{"compound": "COc1ccc(C(=O)OCC(=O)N2CC(=O)Nc3ccccc32)cc1Br", "Potency": "inactive"}
{"compound": "CCn1c(SCC(=O)NNC(=O)c2ccc(OC)cc2)nnc1C(C)C", "Potency": "inactive"}
{"compound": "COc1ccccc1NC(=O)C(C)OC(=O)c1ccc(-n2cnnn2)cc1", "note": "(centres undefined)", "Potency": "inactive"}
{"compound": "CCCCN(C(=O)c1ccc(C)o1)c1c(N)n(CCCC)c(=O)[nH]c1=O", "Potency": "inactive"}
{"compound": "CN1c2ccc(C=O)c3c(C=O)ccc(c23)N(C)C1(C)C", "Potency": "11.7 µM (active)"}
{"compound": "CN(CCNC(=O)c1cc2c(-c3ccccc3F)nn(C)c2s1)C1CCCCC1", "Potency": "1.65 µM (active)"}
{"compound": "Cc1ccc(C(=O)O/N=C(\\N)c2ccccn2)cc1Cl", "Potency": "inactive"}
{"compound": "CN(C)CCCn1c(SCc2ccc(Cl)cc2)nnc1-c1ccncc1", "Potency": "inactive"}
{"compound": "COc1ccc(OC)c(NC(=O)C2CCCN2S(=O)(=O)c2cccc3nsnc23)c1", "note": "(centres undefined)", "Potency": "inactive"}
{"compound": "CC(=O)Nc1ccc(NC(=O)CSC2=NS(=O)(=O)c3ccccc3N2)cc1", "Potency": "inactive"}
{"compound": "Cc1cc(C)c2[nH]c(=O)c(C(c3nnnn3Cc3ccc4c(c3)OCO4)N3CCCC3)cc2c1", "note": "(centres undefined)", "Potency": "13.1 µM (active)"}
{"compound": "CCOCc1c(C(=O)N2CCN(Cc3ccc(Br)s3)CC2)oc2ccccc12", "Potency": "13.1 µM (active)"}
{"compound": "COc1ccc2oc(=N)c(C(=O)Nc3ccc(Br)cc3)cc2c1", "Potency": "inactive"}
{"compound": "COc1ccc(OC(C)C(=O)NCCc2nc3ccccc3[nH]2)cc1", "note": "(centres undefined)", "Potency": "inactive"}
{"compound": "Cc1cccc(CNS(=O)(=O)c2ccc(-c3cnc(C4CC4)o3)cc2)c1", "Potency": "inactive"}
{"compound": "COc1ccc(Nc2nc(-c3cccnc3)nc3ccccc23)cn1", "Potency": "inactive"}
{"compound": "COc1ccc(CC(=O)N/N=C(\\C)c2ccccn2)cc1", "Potency": "3.29 µM (active)"}
{"compound": "O=C(c1c(F)cccc1Cl)N1CCN(c2ccccn2)CC1", "Potency": "inactive"}
{"compound": "Cc1ccc(S(=O)(=O)N2CCC(C)CC2)cc1C(=O)NCc1ccccn1", "Potency": "inactive"}
{"compound": "COc1ccc(NS(=O)(=O)c2ccc(N3CCN(CCO)CC3)c([N+](=O)[O-])c2)cc1", "Potency": "inactive"}
{"compound": "Cc1ccccc1OCc1nnc(SCC(=O)N2c3ccccc3Sc3ccc(Cl)cc32)o1", "Potency": "10.4 µM (active)"}
{"compound": "NC(=O)CC(NC(=O)Cc1ccc(Br)cc1)c1ccc(NC2CC3CCC2C3)c([N+](=O)[O-])c1", "note": "(centres undefined)", "Potency": "inactive"}
{"compound": "COc1ccc(Oc2cn[nH]c2-c2ccc(OC)cc2O)cc1", "Potency": "6.57 µM (active)"}
{"compound": "NC1=NC(=O)S/C1=C\\c1ccc(O)cc1", "Potency": "inactive"}
{"compound": "O=C1CSc2ccc(S(=O)(=O)NCc3ccccc3)cc2N1", "Potency": "inactive"}
{"compound": "CC(C)C[C@H](CO)Nc1nc(N(C)c2cccc(Cl)c2)c2ncn(C(C)C)c2n1", "Potency": "13.1 µM (active)"}
{"compound": "CCOC(=O)Cc1csc(NC(=O)CSc2nc(C)cc(=O)[nH]2)n1", "Potency": "inactive"}
{"compound": "CCCCn1c(N)c(N(CC(C)C)C(=O)c2cnc(C)cn2)c(=O)[nH]c1=O", "Potency": "inactive"}
{"compound": "NC(=O)c1oc2ccccc2c1NC(=O)Cc1ccccc1", "Potency": "inactive"}
{"compound": "CC(NC(=O)CN(C)S(=O)(=O)c1ccc(F)cc1)C1CC2CCC1C2", "note": "(centres undefined)", "Potency": "inactive"}
{"compound": "COc1ccccc1CNC(=O)CSc1nc(=O)n(Cc2ccncc2)c2c1CCC2", "Potency": "11.7 µM (active)"}
{"compound": "CCC(c1nnnn1C1CCCC1)N1CCN(C(=O)c2ccco2)CC1", "note": "(centres undefined)", "Potency": "8.28 µM (active)"}
{"compound": "COc1cccc(NC(=O)C/C(C)=N/NC(=O)C2CCCCC2)c1", "Potency": "inactive"}
{"compound": "CCn1cc(C(=O)NCCO)c(=O)c2cc(F)c(N3CCN(C)CC3)cc21", "Potency": "inactive"}
{"compound": "Cc1cccc(OCC(=O)NC(=S)Nc2ccccc2N2CCOCC2)c1", "Potency": "inactive"}
{"compound": "O=C(CCNS(=O)(=O)c1ccc(Br)cc1)NCC1CCCO1", "note": "(centres undefined)", "Potency": "inactive"}
{"compound": "O=C(NC(=S)Nc1ccccc1N1CCCCC1)c1ccc(F)cc1", "Potency": "8.28 µM (active)"}
{"compound": "Cc1ccccc1OCC(=O)NNC(=O)c1cc(S(=O)(=O)N(C)C)ccc1N1CCCC1", "Potency": "inactive"}
{"compound": "CC(=O)N(Cc1cc(=O)[nH]c2ccccc12)c1ccc(C)cc1C", "Potency": "inactive"}
{"compound": "COc1ccc(N(CCC(=O)NCCc2ccccc2)S(=O)(=O)c2ccc(C)cc2C)cc1", "Potency": "inactive"}
{"compound": "Cc1nnc(SCC(=O)NCc2ccccc2)s1", "Potency": "inactive"}
{"compound": "COc1ccc(Br)cc1/C=N/n1c(C)nnc1C", "Potency": "inactive"}
{"compound": "Cc1ccc(OCC(=O)Nc2ccc(C(=O)O)cc2NC(=O)COc2ccc(C)c(C)c2)cc1C", "Potency": "inactive"}
{"compound": "O=C(N[C@@H](Cc1c[nH]c2ccccc12)C(=O)O)OCC1c2ccccc2-c2ccccc21", "Potency": "inactive"}
{"compound": "O=C(CSCc1ccccc1)N1CCc2ccccc21", "Potency": "inactive"}
{"compound": "COc1ccc(OC)c(NC(=O)CSc2nc3cccnc3n2C)c1", "Potency": "inactive"}
{"compound": "CC(NC(=O)COc1cccnc1[N+](=O)[O-])c1ccc(Cl)cc1Cl", "note": "(centres undefined)", "Potency": "inactive"}
{"compound": "COc1cccc(N(C(=O)c2ccn[nH]2)C2(C(=O)Nc3c(C)cccc3C)CCCCC2)c1", "Potency": "9.28 µM (active)"}
{"compound": "Cc1ccc2nnn(Cc3cccc(C(C)(C)C)c3O)c2c1", "Potency": "11.7 µM (active)"}
{"compound": "COc1ccc(NC(=O)c2cccc(Cl)c2)c[n+]1[O-]", "Potency": "inactive"}
{"compound": "Cc1cccn2c(=O)c3cc(C(=O)NC4CCCCC4)sc3nc12", "Potency": "inactive"}
{"compound": "COc1ccc(C2CC(c3ccccc3)=NN2C(=O)c2ccc(Cl)c([N+](=O)[O-])c2)cc1", "note": "(centres undefined)", "Potency": "inactive"}
{"compound": "O=C(/C=C/c1ccccc1[N+](=O)[O-])OCC(=O)N1CCCC1", "Potency": "inactive"}
{"compound": "Cc1ccc(S(=O)(=O)N2CCN(C(=O)CSc3cc(C)ccc3C)CC2)c(C)c1", "Potency": "inactive"}
{"compound": "COc1ccccc1C(=O)NC(=S)NC12CC3CC(CC(C3)C1)C2", "Potency": "inactive"}
{"compound": "Oc1ccc(Br)cc1/C=N/Nc1ccccn1", "Potency": "1.47 µM (active)"}
{"compound": "CC(C)NC(=S)NN=C1CCCCCCCCCCC1", "Potency": "11.7 µM (active)"}
{"compound": "COc1ccc(S(=O)(=O)NCCOc2ccccc2)cc1F", "Potency": "inactive"}
{"compound": "COc1ccccc1NC(=O)C(C)OC(=O)CC1CCCC1", "note": "(centres undefined)", "Potency": "inactive"}
{"compound": "CN(C(=O)C1CCN(c2ncnc3c2nc2n3CCCCC2)CC1)C1CCCCC1", "Potency": "inactive"}
{"compound": "CCN(CC(=O)Nc1c(F)cccc1F)C(=O)c1ccc(-c2ccccc2)cc1", "Potency": "inactive"}
{"compound": "O=C(CN(c1cc(C(F)(F)F)ccc1Cl)S(=O)(=O)c1ccccc1)NCc1cccnc1", "Potency": "inactive"}
{"compound": "CCOc1ccc(C(=O)NCC(=O)N2CCN(c3ccc(C(F)(F)F)cn3)CC2)cc1", "Potency": "inactive"}
{"compound": "CCOc1ccc(S(=O)(=O)N2CCC(C(=O)NCC(=O)Nc3cccc(Cl)c3C)CC2)cc1", "Potency": "inactive"}
{"compound": "COc1cccc(N(C(=O)CNC(=O)c2ccco2)C(C(=O)NC2CCCCC2)c2cccnc2)c1", "note": "(centres undefined)", "Potency": "inactive"}
{"compound": "COc1ccc(CSc2nc(N3CCOCC3)c3c(c2C#N)CC(C)(C)OC3)cc1", "Potency": "11.7 µM (active)"}
{"compound": "Cc1c(Cl)cccc1NC(=S)NCc1ccc2c(c1)OCO2", "Potency": "inactive"}
{"compound": "Cc1[nH]c2ccccc2c1C(=O)CN1CCCC(C)C1", "note": "(centres undefined)", "Potency": "inactive"}
{"compound": "O=C(c1cc(COc2cccc(C(F)(F)F)c2)on1)N1CCSCC1", "Potency": "inactive"}
{"compound": "CC1(C)Cc2c(sc(NC(=O)C(=O)N3CCOCC3)c2C#N)CO1", "Potency": "inactive"}
{"compound": "CSc1nnc2ccc(-c3ccc(C)cc3)nn12", "Potency": "inactive"}
{"compound": "Cc1nc(NCCN)c(C#N)c2c1COC(C)(C)C2", "Potency": "inactive"}
{"compound": "CCCCN(C(=O)c1nn(C)c(=O)c2ccccc12)c1c(N)n(CCC)c(=O)[nH]c1=O", "Potency": "inactive"}
{"compound": "O=c1cc(Cl)c2ccccc2n1-c1ccccc1", "activity change, negative = inhibition": "-0.654% [at 0.00184 µM]"}
{"compound": "COC(=O)CN1C(=O)[C@H]2[C@@H](/C=C/c3ccccc3)N3C(=O)CN(Cc4ccccc4)C(=O)[C@@]3(Cc3ccccc3)[C@H]2C1=O", "Potency": "inactive"}
{"compound": "Cc1ccc(-c2csc(NC(=O)c3cnccn3)n2)cc1C", "Potency": "inactive"}
{"compound": "COc1ccc(C2NC(=O)N(C)C(C)=C2[N+](=O)[O-])cc1", "note": "(centres undefined)", "Potency": "inactive"}
{"compound": "O=C(CN1CCOCC1)Nc1c(Cl)cc(Cl)cc1Cl", "Potency": "inactive"}
{"compound": "Cc1ccc(C(=O)CS(C)(=O)=O)cc1", "Potency": "inactive"}
{"compound": "COc1ccc(C(=O)O)cc1S(=O)(=O)NCc1cccnc1", "Potency": "inactive"}
{"compound": "Cc1ccc(NS(=O)(=O)c2ccc(F)cc2)nc1", "Potency": "inactive"}
{"compound": "Cc1ccc(-c2nn(-c3ccccc3)cc2CN(Cc2ccccc2)C(=O)CCC(=O)O)o1", "Potency": "inactive"}
{"compound": "Cc1ccccc1OCCC(=O)OCC(=O)NCCc1ccc(S(N)(=O)=O)cc1", "Potency": "inactive"}
{"compound": "COc1ccc(O)c(C(=O)c2cnc3c(c2)c(-c2ccc(F)cc2)c(C#N)c(=O)n3C)c1", "Potency": "1.65 µM (active)"}
{"compound": "O=C(Nc1ccc(Cl)c(Cl)c1)c1ccccc1NC(=O)C1CC=CCC1C(=O)O", "note": "(centres undefined)", "Potency": "inactive"}
{"compound": "CCN(CC(=O)Nc1cc(Cl)ccc1C)C(=O)CN1C(=O)NC2(CCCC2)C1=O", "Potency": "inactive"}
{"compound": "Cc1nn(CC(=O)NCCc2ccccc2)c(=O)c2cc3occc3n12", "Potency": "inactive"}
{"compound": "CCc1ccc2c(c1)cc(CN(C(=S)Nc1ccccc1Cl)C1CC1)c1nnnn12", "Potency": "6.57 µM (active)"}
{"compound": "Cc1ccc2[nH]cc(CCNC(=O)C3CCCCC3)c2c1", "Potency": "inactive"}
{"compound": "COc1ccccc1CNC(=O)C1CCN(S(C)(=O)=O)CC1", "Potency": "inactive"}
{"compound": "COc1ccc(C2C(C(=O)Nc3ccccc3OC)=C(C)Nc3nnnn32)c(OC)c1", "note": "(centres undefined)", "Potency": "inactive"}
{"compound": "O=C1OC(c2ccc(Cl)cc2)=N/C1=C\\c1cccnc1", "Potency": "inactive"}
{"compound": "COc1ccc(-c2ocnc2C(=O)Nc2ccc3c(c2)CCC3)cc1", "Potency": "inactive"}
{"compound": "NC(=O)c1cc(S(=O)(=O)N2CCCC2)ccc1OCc1ccc(F)cc1", "Potency": "inactive"}
